ADAM10 inh = inhibitors of human ADAM10 | actives 0.62% (n = 370,000) | recombinant ADAM10, EDANS/DABCYL FRET peptide cleavage, 3 h | inhibition, % at 7 µM | AID 720582 | O14672;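 active = inhibition above a per-campaign cutoff equal to the mean of compounds falling between control-based bounds plus 3 SD, cut at about 20% in these data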;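 also: 0% = DMSO wells while the 100% control is not disclosed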
Target sequence (O14672 214-748 limits assumed): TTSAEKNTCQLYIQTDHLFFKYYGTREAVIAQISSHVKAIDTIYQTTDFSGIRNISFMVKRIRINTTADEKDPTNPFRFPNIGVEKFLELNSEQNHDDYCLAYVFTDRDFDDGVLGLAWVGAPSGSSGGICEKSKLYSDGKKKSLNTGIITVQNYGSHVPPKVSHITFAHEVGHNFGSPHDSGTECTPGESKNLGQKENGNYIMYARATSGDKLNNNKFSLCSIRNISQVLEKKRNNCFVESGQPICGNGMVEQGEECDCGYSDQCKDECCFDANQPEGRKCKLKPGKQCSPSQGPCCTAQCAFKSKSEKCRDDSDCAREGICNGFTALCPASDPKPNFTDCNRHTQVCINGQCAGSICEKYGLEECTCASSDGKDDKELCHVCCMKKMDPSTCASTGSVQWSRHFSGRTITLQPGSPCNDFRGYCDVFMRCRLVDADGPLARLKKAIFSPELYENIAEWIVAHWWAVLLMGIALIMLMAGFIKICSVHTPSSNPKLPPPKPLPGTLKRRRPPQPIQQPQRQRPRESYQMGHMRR
KLK7 zymogen act = activates the human kallikrein-7 zymogen | actives 0.9% (n = 370,000) | activation, % at 7 µM | purified proKLK7, EDANS-DABCYL substrate fluorescence; 100% is mature enzyme control, 0% vehicle;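 active = activation above the mean of all tested compounds plus 3 SD, computed per campaign excluding outliers beyond control limits, cut at about 13% in these data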
ADAM17 inh = ADAM17 inhibition, QFRET primary screen. P78536. recombinant ADAM17, EDANS/DABCYL FRET peptide cleavage. inhibition, % at 6.95 µM. actives 0.83% (n = 370,000);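 active = inhibition above the mean of compounds lying between control limits plus 3 SD, set per campaign, cut at about 8.5% in these data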;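 also: 0% = DMSO-only wells as the low control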
rRNA inh HTS = inhibits bacterial ribosomal RNA function over humanized ribosomes; E. coli WT GFP vs humanized-ribosome RFP mutants, fluorescence, 24 h; hits give low values; DMSO median 0, no signal -100; GFP signal change (wild-type ribosome), % (test concentration not listed); actives 1.6% (n = 350,000); AID 720706;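 active = significant combined selectivity score with lowered wild-type GFP, culture density cut under 30%, mutant RFP and density less affected; inactive = any of these conditions unmet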
FGF22 binding = binders of recombinant human FGF22 by thermal shift | Q9HCT0 | SYPRO orange fluorescence; percent of sucrose octasulfate shift, DMSO zero | activity (Tm shift, normalised), % at 9.99 µM | actives 1.5% (n = 340,000) | AID 651658;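 active = mean Tm shift, scaled 0 neutral to 100 positive control, at about 1.3% or above, every replicate too, limit read from the data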
* marks the source's active call; other numbers are inactive results; i = inactive; / = not tested or not shown. A selection: hits, their analogues and other compounds. The true share with any hit is near 3.8%.

SMILES	ADAM10 inh	KLK7 zymogen act	ADAM17 inh	rRNA inh HTS	FGF22 binding
CCCNC(=O)Nc1ccc2c(c1)OC[C@H](C)N(C(=O)C1CC1)C[C@@H](C)[C@@H](OC)CN(C)C2=O	/	/	/	1	0
Cc1cc(=O)oc2cc3c(cc12)OCCO3	i	8	-220	/	/
C=C(C)C(=O)N1CC2(CC(c3cccc(NC(=O)/C(C)=C\C)c3)=NO2)C[C@H]1C(N)=O (stereo partly specified)	-6	0	-3	13	0
COc1ccc2c(c1)C(c1ccc(N3CCOCC3)cc1)=NNC(c1cccnc1)=N2	-2	-1	0	-17*	0
NC(=NCc1ccco1)NC(=O)c1ccc(Cl)cc1	6	0	0	-25*	0
C=CCOC(=O)C1=C(C)NC(SCC(=O)N(CC)CC)=C(C#N)C1c1ccccc1 (stereo unspecified)	-17	0	7	/	/
C[C@H](CO)N1C[C@H](C)[C@@H](CN(C)C(=O)Nc2ccc(C(F)(F)F)cc2)OCCCC[C@H](C)Oc2ccc(NC(=O)Nc3cccc4ccccc34)cc2C1=O	/	/	/	0	0
CCCOc1ccc(C(CC(=O)O)NC(=O)c2sc3ccccc3c2Cl)cc1 (stereo unspecified)	-7	1	-4	-14	43*
O=C(Nc1ccc(Cl)c(Cl)c1)N[C@H]1CC[C@H](CCn2cc(C3CCCC3)nn2)O[C@H]1CO	/	/	/	-60	1
Cc1c(C(=O)NCCSCc2ccc(F)cc2)cnn1-c1ccc(Cl)cc1	9	1	5	-38*	0
Cn1cc(CNCc2cnc3ccccn23)c(-c2ccc(Oc3ccccc3)cc2)n1	-11	0	-3	-24	44*
[O-][N+](=Cc1ccccc1)CC1(O)CCCCC1	-5	0	-1	14	43*
Cc1cc(C(=O)COc2ccc(C#N)cc2)c(C)n1CC1CCCO1 (stereo unspecified)	-8	0	-3	9	43*
CCc1nnc(NS(=O)(=O)c2ccc(NC(=O)c3cc(Cl)ccc3Cl)cc2)s1	12	-1	0	-49	42
C[C@@H]1CN([C@H](C)CO)C(=O)CCCn2nncc2CO[C@@H]1CN(C)C(=O)Nc1cccc(C(F)(F)F)c1	/	/	/	-37	0
COc1cc(COCC(O)CN2CCN(Cc3ccccc3)CC2)cc(OC)c1OC (stereo unspecified)	-9	0	-3	10	44*
CC(C)NC(=O)N(C)C[C@@H]1Oc2ccc(N(C)C)cc2CC(=O)N(C)C[C@H]1C	/	/	/	-1	/
CC(C)N1CCC1(C)C(=O)Nc1cccc2ccccc12 (stereo unspecified)	-29	0	-4	14	0
CCCCCCCCCCCCN1[C@@H](CC(=O)O)c2cc(C(F)(F)F)ccc2S1(=O)=O	22*	0	2	10	0
C[C@@H]1CCCCO[C@H](CN(C)S(=O)(=O)c2ccccc2)[C@@H](C)CN([C@H](C)CO)C(=O)c2cc(NC(=O)CCC(F)(F)F)ccc2O1	/	/	/	3	3.9*
NS(=O)(=O)c1ccc(NC(=S)NCCc2ccccc2)cc1	-3	0	1	-3	2.2*
C=CCOc1ccc(CN(C)CC(=O)Nc2ccccc2[N+](=O)[O-])cc1	3	0	-3	-24*	0
COc1ccc2c(C#CCCO)c(-c3ccc(S(C)(=O)=O)cc3)sc2c1	i	-192	i	3	45*
CO[C@@H](CN(C)C(=O)c1ccccc1F)[C@@H](C)CN([C@@H](C)CO)S(=O)(=O)c1ccc(C)cc1	/	/	/	1	0
CN1CCN(C(=O)C[C@H]2CC[C@@H](NC(=O)Cc3ccccn3)[C@H](CO)O2)CC1	/	/	/	3	0
SMILES	ADAM10 inh	KLK7 zymogen act	ADAM17 inh	rRNA inh HTS	FGF22 binding
CCCC#Cc1ccc2c(c1)O[C@@H](CN(C)Cc1ccccn1)[C@H](C)CN([C@H](C)CO)S2(=O)=O	/	/	/	-55	0
COc1ccc(CNC(=O)COC(=O)c2ccc(S(=O)(=O)N3CCOCC3)cc2)cc1	2	0	2	0	0
C[C@@H]1CN([C@@H](C)CO)C(=O)c2cc(-c3ccccc3F)cnc2O[C@@H]1CN(C)C	/	/	/	8	0
O=C(NC12CC3CC(CC(C3)C1)C2)c1cnccn1	-2	3	-1	/	/
COc1ccc(NC(=O)NNC(=O)COc2ccc(Cl)cc2C)cc1OC	7	0	1	1	0
CCN1Cc2cc(C(=O)NCCN3CCCC3)nc(-c3cccc(C4=CCCC4)c3)c2[C@H]1CCO	/	/	/	2	/
O=C(NCC(c1ccc(F)cc1)N1CCOCC1)c1cc(F)c(F)c(F)c1F (stereo unspecified)	-8	-1	-2	/	43*
C=CCNC(=O)c1ccccc1NC(=O)COc1ccc(OC)cc1	-3	-1	-3	11	44*
O=C(NC1CCCCC1)N1CC(=O)N2[C@H](C1)[C@H](c1ccc(/C=C/c3ccccc3)cc1)[C@@H]2CO	/	/	/	5	/
Cc1ccccc1NC(=O)COc1ccccc1C	4	1	0	-24	0
CCCC1=[N+](CC(=O)c2ccccc2)CCn2cccc21	-32	0	-6	/	/
Cc1oc(-c2cccc(C(F)(F)F)c2)nc1CN1CCN(c2ccccn2)CC1	-4	0	0	-58	43*
CC(=O)c1ccc(NC(=O)Nc2ccc(S(=O)(=O)N3CCCC3)cc2)cc1	10	0	6	-28*	0
O=C(c1cc(=O)c2ccccc2o1)N1CCN(c2ccccc2F)CC1	-3	0	-6	-10	0
NC(=O)c1sc(=S)n2c1[nH]c(=O)c1sccc12	-11	0	-6	4	47*
COc1ccc(-c2cc3ccccc3cn2)cc1	-63	-2	-18	0	44*
COCC(=O)/C=C1\Sc2ccccc2N1C	0	0	-1	7	0
COc1ccc(OC)c2[nH]c(=O)c(CCNC(=O)c3cccs3)cc12	-11	1	-6	1	44*
CC1Cc2cc(/C=C3/SC(=S)NC3=O)ccc2O1 (stereo unspecified)	3	-1	-1	-20*	0
COc1ccc(OC)c(NC(=O)c2nnn(Cc3ccccc3C)c2N)c1	27*	-10	7	/	/
CN1C(=O)c2cc(NC(=O)c3cccc(Cl)c3)ccc2OC[C@H]2O[C@@H](CC(=O)NC3CCCCC3)CC[C@H]21	/	/	/	-7	1.4*
CCOc1ccccc1N1CCN(C(=O)CCCc2nc3ccccc3s2)CC1	-1	-1	0	-30*	0
C/C=C/[C@@H](CC(=O)N1Cc2ccccc2C[C@H]1CO)[Si](C)(C)c1ccc(OC)cc1	/	/	/	/	-1
COc1ccc(/C=C/c2cc(-c3ccc(C)cc3)o[n+]2C)cc1	i	32*	-159	/	/
COc1ccc(S(=O)(=O)N[C@@H]2CC[C@@H](CC(=O)NCc3ccccc3F)O[C@H]2CO)cc1	/	/	/	0	0
O=C(NNC(=O)C1CC1)c1cc2cc3ccccc3nc2s1	-74	2	-17	0	43*
O=C(NCCc1ccccc1)C(=O)Nc1nccs1	-7	0	0	/	/
CCOC(=O)c1c(NC(=O)COC(=O)c2ccccn2)sc2c1CCC2	-16	1	-5	-18*	0
O=C(/C=C/c1ccccc1Cl)N(Cc1ccccc1)C1CCS(=O)(=O)C1 (stereo unspecified)	2	0	-1	/	/
Cc1ccc(S(=O)(=O)Nc2ccc3c(c2)C(=O)N([C@H](C)CO)C[C@@H](C)[C@@H](CN(C)S(=O)(=O)c2ccc(Cl)cc2)OCCCC[C@@H](C)O3)cc1	/	/	/	2	25*

Source: PubChem BioAssay
